From PubChem BioAssay (NCI) come the findings set out here.

Each structure is given as a SMILES string. This is part of a sample that, as a whole, favours compounds with a hit. Of some 83,000 tested, about 20% had one in any assay.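 Negative percent growth values reflect cell death: -40 means 40% of the cells present at the start died, and -100 means all died.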 A number with no mark means an inactive call. Active and inactive are the calls of the source. Rule for the calls: active = growth percent below 10; inactive = the rest.

Holding throughout (experiment): NCI-60 one-dose screen, 48 h (100 = growth as untreated, 0 = no growth, -100 = all killed)
For one experiment, the system named is DU-145 prostate. The note with it: 10 µM unless noted.
The test system of another experiment is K-562 leukemia. The note with it: 10 µM unless noted.
The next experiment has as its system MALME-3M melanoma. The note with it: 10 µM unless noted.
The test system of the next experiment is MDA-MB-231 breast. The note with it: 10 µM unless noted.
The next experiment deals with RXF 393 renal. The note with it: 10 µM unless noted.
The next experiment deals with SF-268 CNS. The note with it: 10 µM unless noted.
A further experiment deals with SF-295 CNS. The note with it: 10 µM unless noted.
A further experiment deals with SF-539 CNS. The note with it: 10 µM unless noted.
The next experiment relates to UACC-257 melanoma. The note with it: 10 µM unless noted.
The test system of the next experiment is M14 melanoma. The note with it: 10 µM unless noted.
Another experiment concerns HCT-15 colon. The note with it: 10 µM unless noted.
Another experiment concerns HT29 colon. The note with it: 10 µM unless noted.
The next experiment relates to SNB-75 CNS. The note with it: 10 µM unless noted.
For a further experiment, the system named is SNB-19 CNS. The note with it: 10 µM unless noted.
The test system of the next experiment is U251 CNS. The note with it: 10 µM unless noted.
Another experiment deals with PC-3 prostate. The note with it: 10 µM unless noted.
For a further experiment, the system named is SK-MEL-5 melanoma. The note with it: 10 µM unless noted.
The next experiment concerns UACC-62 melanoma. The note with it: 10 µM unless noted.
The next experiment concerns LOX IMVI melanoma. The note with it: 10 µM.
For the next experiment, the system named is SK-MEL-28 melanoma. The note with it: 10 µM unless noted.

`c1ccc(C2NCCNC2c2ccccc2)cc1` (configuration not stated): the growth in the experiment with DU-145 prostate is 104%; with K-562 leukemia, 105%; in the experiment with MALME-3M melanoma, 111%; with MDA-MB-231 breast, 98.4%; in the experiment with RXF 393 renal, 120%; in the experiment with SF-268 CNS, 101%. The growth with SF-295 CNS was 104%; in the experiment with SF-539 CNS, 98.7%; in the experiment with UACC-257 melanoma, 99.6%; in the experiment with M14 melanoma, 102%; in the experiment with HCT-15 colon it was 102%; with HT29 colon, 101%. Moreover, the growth in the experiment on SNB-75 CNS is 87.5%; in the experiment with SNB-19 CNS it was 102%; in the experiment with U251 CNS, 107%; with PC-3 prostate it was 98.6%; with SK-MEL-5 melanoma, 104%; in the experiment with UACC-62 melanoma it was 102%. In addition, the growth was 99.1% in the experiment on LOX IMVI melanoma and 111% in the experiment with SK-MEL-28 melanoma.

With `CCOc1ccc(C(C[N+](=O)[O-])Sc2ccccc2N)cc1` (configuration not stated), the growth with DU-145 prostate was -19.9% (active); in the experiment with K-562 leukemia, 9.12% (active); with MALME-3M melanoma, 68%; in the experiment on MDA-MB-231 breast, 18.4%; in the experiment on RXF 393 renal it was -65.3% (active); in the experiment with SF-268 CNS it was 120%. For the same compound, the growth is 40.4% in the experiment on SF-295 CNS; -44.5% (active) in the experiment with SF-539 CNS; 59.2% in the experiment on UACC-257 melanoma; -41.2% (active) with M14 melanoma; -11.3% (active) in the experiment on HCT-15 colon; -49.7% (active) with HT29 colon. For the same compound, the growth with SNB-75 CNS was 61.3%; in the experiment on SNB-19 CNS, 46.2%; in the experiment with U251 CNS, 9.82% (active); in the experiment with PC-3 prostate it was 10.7%; with UACC-62 melanoma, 64.6%; with SK-MEL-28 melanoma, -36.4% (active).

On to `CC(C)c1ccc(C(=O)OC2CCCC2)cc1`, for which the growth with DU-145 prostate is 106%; in the experiment on K-562 leukemia it was 120%; with MALME-3M melanoma, 101%; in the experiment with MDA-MB-231 breast, 103%; in the experiment with RXF 393 renal, 118%; in the experiment on SF-268 CNS, 95.1%. Besides, the growth was 106% in the experiment with SF-295 CNS; 108% in the experiment on SF-539 CNS; 125% with UACC-257 melanoma; 93.9% in the experiment with M14 melanoma; 95.3% in the experiment with HCT-15 colon; 113% in the experiment on HT29 colon. Moreover, the growth with SNB-75 CNS is 90.4%; in the experiment on SNB-19 CNS it was 102%; with U251 CNS, 109%; in the experiment with PC-3 prostate, 89.9%; in the experiment with SK-MEL-5 melanoma it was 98.7%; in the experiment with UACC-62 melanoma, 97.7%. In addition, the growth is 95% with LOX IMVI melanoma and 108% in the experiment with SK-MEL-28 melanoma.

Consider `CCOC(=O)c1cc(CC)sc1NC(=O)CC(C)=O`, for which the growth in the experiment on DU-145 prostate was 48.2%; in the experiment with K-562 leukemia, 21.8%; in the experiment on MALME-3M melanoma, 62.2%; with MDA-MB-231 breast it was 54.9%; with RXF 393 renal, 61.7%; in the experiment on SF-268 CNS, 60.1%. The growth in the experiment with SF-295 CNS was 43.2%; with SF-539 CNS, 56.1%; in the experiment with UACC-257 melanoma it was 95.6%; with M14 melanoma, 88.6%; in the experiment with HCT-15 colon, 19.9%; in the experiment on HT29 colon, 47.8%. The growth in the experiment on SNB-75 CNS is 44.8%; with SNB-19 CNS, 29.8%; in the experiment on U251 CNS it was 34.7%; with PC-3 prostate, 36.2%; in the experiment with SK-MEL-5 melanoma, 54.3%; in the experiment with UACC-62 melanoma, 60.4%. The growth in the experiment with SK-MEL-28 melanoma is 96.7%.

`O=[N+]([O-])c1ccc(N2CCN(Cc3ccccc3)CC2)c2c1no[n+]2[O-]`: the growth with DU-145 prostate is 26.8%; in the experiment with K-562 leukemia it was -43.5% (active); with MALME-3M melanoma, 13.5%; with MDA-MB-231 breast it was -3.1% (active); in the experiment on RXF 393 renal, -5.34% (active); with SF-268 CNS, -1.56% (active). Moreover, the growth in the experiment on SF-295 CNS was 6.45% (active); in the experiment with SF-539 CNS, 0.0788% (active); in the experiment with UACC-257 melanoma it was 55.9%; with M14 melanoma it was 30.3%; in the experiment on HCT-15 colon, -52.8% (active); in the experiment on HT29 colon, -70.4% (active). Besides, the growth with SNB-75 CNS was 68.4%; in the experiment on SNB-19 CNS, 37.3%; in the experiment on U251 CNS, -47.8% (active); with PC-3 prostate it was -31.4% (active); with SK-MEL-5 melanoma it was 38.1%; in the experiment with UACC-62 melanoma it was 4.15% (active). Moreover, the values for the growth in the experiment on LOX IMVI melanoma and in the experiment on SK-MEL-28 melanoma were -36.3% (active) and 77%, respectively.

In the case of `NC(=S)N/N=C\c1nccc2c(C(F)(F)F)cccc12`, the growth was 12% in the experiment on DU-145 prostate; 5.11% (active) in the experiment on K-562 leukemia; -10.4% (active) in the experiment with MALME-3M melanoma; 49.1% with MDA-MB-231 breast; 16% in the experiment with RXF 393 renal; 5.75% (active) in the experiment with SF-268 CNS. Further, the growth in the experiment on SF-295 CNS is 7.98% (active); with SF-539 CNS, 0.339% (active); in the experiment with UACC-257 melanoma, -23.9% (active); with M14 melanoma, -26.7% (active); in the experiment with HCT-15 colon, 28.6%; in the experiment on HT29 colon, 18.5%. Further, the growth in the experiment with SNB-75 CNS was 11.6%; in the experiment on SNB-19 CNS, 30.6%; in the experiment with U251 CNS it was 5.79% (active); in the experiment with PC-3 prostate, 18.6%; in the experiment with SK-MEL-5 melanoma, -41.5% (active); in the experiment with UACC-62 melanoma, -3.16% (active). The growth was 4.01% (active) in the experiment with LOX IMVI melanoma and 26.6% with SK-MEL-28 melanoma.

Take `COc1ccc2c(c1)c(CC(=O)O)c(C)n2C(=O)c1ccc(Cl)cc1`: the growth with DU-145 prostate was 107%; with K-562 leukemia, 73.5%; in the experiment on MALME-3M melanoma, 85.1%; with MDA-MB-231 breast, 102%; in the experiment with RXF 393 renal, 109%; with SF-268 CNS, 109%. Moreover, the growth in the experiment with SF-295 CNS was 68.6%; in the experiment with SF-539 CNS it was 114%; in the experiment on UACC-257 melanoma, 109%; with M14 melanoma it was 95.7%; in the experiment with HCT-15 colon, 104%; in the experiment on HT29 colon, 111%. Further, the growth in the experiment on SNB-75 CNS was 84.7%; with SNB-19 CNS, 110%; in the experiment with U251 CNS, 90.3%; with PC-3 prostate, 104%; in the experiment on SK-MEL-5 melanoma it was 93.6%; in the experiment on UACC-62 melanoma, 95.5%. Moreover, the results for the growth with LOX IMVI melanoma and with SK-MEL-28 melanoma were 90.9% and 97.3%, respectively.
